Bioassay records from PubChem BioAssay.
Most compounds without a hit are left out; they make up all but 27% or so of the library.
CYP2C19 act: human CYP2C19 activators, primary screen, biochemical, luminescence. Cytochrome P450 2C19 (Homo sapiens), P33261. recombinant CYP2C19, luciferin-H EGE luminescence; hits give high values; 0 = fully inhibited enzyme, 1 = untreated enzyme. activation factor at 5 µM. 96,000 tested, under 10 active. AID 1025, 2008;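 active means activation factor of at least 2 at 5 µM in the primary screen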;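 further: 0 = wells with 2.5 mM tranylcypromine and 1 = vehicle-only wells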
CYP2C9 inh: blockers of cytochrome P450 2C9 activity – biochemical, luminescence, ADME assay, primary screen | AID 777, 2007 | inhibition, % at 5 µM | CYP2C9 Supersomes, luciferin-H conversion | 96,000 compounds, 20% hits;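 active means blocking of liver enzyme CYP2C9 beyond about 50% at 5 µM, limit read from the data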
CYP2C9 act: human CYP2C9 activators, primary screen, biochemical, luminescence; 96,000 compounds, 1.4% hits; Cytochrome P450 2C9 (Homo sapiens), P11712; activation factor at 5 µM; recombinant CYP2C9, luciferin-H conversion; hits give high values; factor 1 = untreated enzyme, 0 = blocked; AID 1024, 2008;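 active means activation factor of 2 or more for CYP2C9 at a 5 µM dose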;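 further: 0 = sulfaphenazole-blocked wells and 1 = vehicle-only wells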
EphB4 ephrin blk: EphB4-ephrin-B2 interaction antagonists, primary screen, biochemical, TNYL-RAW peptide probe, fluorescence polarization | 97,000 compounds, 0.15% hits | EphB4 LBD / TNYL-RAW-Alexa532 peptide | inhibition, % at 7 µM | AID 720, 2007;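 active means inhibition above the screen-wide mean inhibition plus 3 SD, cut at about 15% in these data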;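 further: 0% = DMSO wells and 100% = excess unlabeled TNYL-RAW peptide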
CYP2C19 inh: blockers of cytochrome P450 2C19 activity – biochemical, luminescence, ADME assay, primary screen; CYP2C19 Supersomes, luciferin-H EGE luminescence, 30 min; inhibition, % at 5 µM; 96,000 compounds, 21% hits;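 active means CYP2C19 inhibition above a set limit at 5 µM in the primary screen, cut at about 50% in these data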;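 further: plate controls were negative control wells for no effect and 2.5 mM tranylcypromine positive control for full effect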
* hit, by the source's call; . = not tested or not shown.

SMILES	CYP2C19 act	CYP2C9 inh	CYP2C9 act	EphB4 ephrin blk	CYP2C19 inh
COc1cccc(CC(=O)NCC2COc3ccccc3O2)c1OC (stereo not given)	0.4	27.7	0.7	-0.3	64.0*
Cn1cc(SCC(=O)Nc2ccc3c(c2)OCCO3)c2ccccc21	0.4	42.7	0.6	-4.4	62.8*
COc1cccc(-c2nnn(CC(C)=O)n2)c1	.	.	.	0.1	.
Cc1ccc(C(C)C)c(OCCNC(=O)c2cncc(Br)c2)c1	0.3	63.1*	0.4	2.5	71.8*
O=C(CS(=O)(=O)c1ccccc1)N1CCCCCC1	1	-10.7	1.1	2.9	-3.2
CCCC(c1nnnn1Cc1ccc(OC)cc1)N1CCN(c2ccccc2OC)CC1 (stereo not given)	0.6	48.2	0.5	-7.7	42.7
CCn1cc(CNC(=O)C2C3CCC(C3)C2C(=O)O)cn1 (stereo not given)	1	0.2	1	4.4	-0.4
COc1cc(/C=C2\S/C(=N/S(=O)(=O)c3ccccc3)NC2=O)c([N+](=O)[O-])cc1OC	.	.	.	8.4	.
COc1ccc(NC(=O)CNS(=O)(=O)c2ccccc2)cc1Cl	0.4	-59.9	1.6	2.9	63.4*
Cc1cc(Cl)cc(Br)c1OCCCCn1cncn1	0	73.1*	0.3	7.3	97.8*
CN1/C(=C\C=Nc2ccc3ccccc3c2)C(C)(C)c2ccccc21	0.7	1.0	1	-0.7	29.6
O=c1oc2ccccc2n1CSc1nc2ccccc2s1	0	83.9*	0.2	-5.1	99.8*
CCN1c2ccccc2-c2nc3ccccc3n2C1c1ccco1 (stereo not given)	0.7	58.6*	0.4	-1.3	28.1
C=CCn1c(SCC(=O)Nc2ccc(C)cc2C)nnc1-c1cccnc1	0.6	86.9*	0.1	-2.2	44.9
CCn1c(CSc2nc(C)cc(C)n2)nnc1SCC(=O)Nc1cccc2ccccc12	0.9	-39.1	1.4	10.9	5.0
Cc1ccc2oc(-c3cccc(NC(=O)c4ccc(Br)o4)c3C)nc2c1	0.9	27.1	0.7	-3.9	14.4
Cc1cc(NC(=O)CCSc2nc(-c3ccco3)cc(C(F)(F)F)n2)no1	1	-25.6	1.3	6.2	-0.5
CCOC(=O)c1cc(CC)sc1NC(=O)Cc1ccccc1	0.8	16.2	0.8	1.4	21.0
COCCn1c(SCC(=O)Nc2ncc(Cl)c(C)c2Cl)nc2ccccc21	0.1	47.4	0.5	8.3	92.9*
CCCn1c(N2CCN(S(=O)(=O)Cc3ccccc3)CC2)nc2ccccc21	0.7	-3.7	1	-6.1	29.2
CC(=O)Nc1ccc(-n2c(C)nc(=O)c(-c3ccccc3)c2C)cc1	1.1	-13.3	1.1	0.0	-7.0
O=C(CCN1c2ccccc2Sc2ccccc21)OCc1nnc(-c2ccccc2)o1	0	95.1*	0	.	95.7*
Nc1nnc(SCc2ccc(F)cc2)s1	0.3	33.0	0.7	-1.4	69.9*
COc1ccc(Cl)cc1NC(=S)N1CCN(c2ccccn2)CC1	0.4	-154.4	2.5*	9.8	56.0*
COc1ccc(CSc2nc(C)cc(=O)[nH]2)cc1Br	0.3	42.1	0.6	4.9	71.4*
SMILES	CYP2C19 act	CYP2C9 inh	CYP2C9 act	EphB4 ephrin blk	CYP2C19 inh
COC(=O)C1=C(C)N(CC(C)C)C(=O)C1	0.3	23.0	0.8	0.8	71.4*
COc1ccc(CNc2n[nH]c(NCc3ccc(OC)c(OC)c3)n2)cc1OC	1	-0.6	1	-3.6	-2.6
Cc1nnc(SCC(=O)NCC2CCCO2)n1-c1ccccc1 (stereo not given)	1	1.7	1	.	0.2
CC1(c2cccs2)CC(c2cccs2)=C(C#N)C(=O)N1 (stereo not given)	0.2	-57.3	1.6	0.6	79.2*
Cc1[nH]n(-c2ccccc2)c(=O)c1/C=N/Nc1nncc(-c2ccccc2)n1	0.4	82.0*	0.2	6.2	59.3*
CCCSc1nc2c(c(=O)n1CC)SC(C)C2 (stereo not given)	0.7	45.5	0.5	-1.6	30.7
COC(=O)C1=C(C)Nc2nc(-c3ccccc3)nn2C1c1ccc(C)o1 (stereo not given)	0.3	70.6*	0.3	-0.9	65.9*
Cc1c(-c2cccs2)[n+](=O)c2c(n1[O-])CCCCC2	0.4	49.3	0.5	-7.3	59.3*
O=C(c1ccc(Br)cc1)C1CCc2occc2C1=O (stereo not given)	0	65.8*	0.3	3.1	97.1*
CCOC(=O)c1c(C)[nH]c(N=Nc2ccc(C)cc2C)c1C	0.8	-2.1	1	-1.9	15.2
Cc1c(NC(=O)C2CCCN2S(=O)(=O)c2cccc3nsnc23)cccc1C(=O)O (stereo not given)	1.1	21.2	0.8	-9.1	-8.5
CN(C1CCCCC1)S(=O)(=O)c1ccc(NC(=O)c2ccco2)cc1	0.8	44.4	0.6	-4.3	23.6
O=C(/C=C/c1ccco1)Nc1ccc(Oc2ccc(Cl)cc2)cc1	1	23.9	0.8	4.5	3.6
Cc1cc(NC(=O)CSc2nnc(Nc3ccccc3)s2)no1	1.1	-6.9	1.1	-3.4	-6.9
CCCn1c(NC(=O)c2ccc(Cl)c(S(=O)(=O)N3CCCC3)c2)nc2ccccc21	0.2	83.7*	0.2	10.5	82.6*
Cc1cc(C(F)(F)F)n2ncc(-c3ccc(F)cc3)c2n1	1	21.7	0.8	-3.5	4.9
N#Cc1ccc(COC(=O)C2CCC(=O)N2)cc1 (stereo not given)	0.9	0.5	1	2.2	6.5
CCOC(=O)C1CCN(C(=O)Cc2c(F)cccc2Cl)CC1	0.7	20.6	0.8	-5.6	29.9
Cn1c(SCCOc2cccc(Cl)c2)nnc1-c1ccncc1	0.1	20.6	0.8	-11.6	91.9*
COc1ccc(CNc2cccc(F)c2)cc1Br	0.8	1.5	1	0.6	24.7
COc1ccc(OC)c(NC(=O)C2CC(C)=C(C)CC2C(=O)O)c1 (stereo not given)	0.8	61.4*	0.4	-1.0	15.2
O=C(CSc1nnc(-c2ccccn2)n1Cc1ccco1)Nc1ccc2c(c1)OCO2	1	37.3	0.6	-6.6	-1.4
O=C(CCCC(=O)N(c1ccc2c(c1)OCCO2)C(C(=O)NC1CCCCC1)c1ccc(F)cc1)Nc1ccccn1 (stereo not given)	0.5	-99.7	2*	-2.0	51.7*
COCCNC(=O)CS(=O)Cc1nc(-c2ccc(OC)cc2)oc1C (stereo not given)	0.7	9.2	0.9	3.9	28.3
CC(OC(=O)c1nn(C)c(=O)c2ccccc12)C(=O)NCc1ccc2c(c1)OCO2 (stereo not given)	0.6	77.5*	0.2	-1.0	38.1
COc1ccc(S(=O)(=O)Nc2ccc(F)c(Cl)c2)cc1OC	0	56.5*	0.4	.	99.6*
